Screening results from PubChem BioAssay.
This is a sample that favours compounds with a hit; in the whole collection about 19% have one here.
TDP1 cell CPT: DT40-hTDP1 cell growth loss with CPT. chicken DT40 Tdp1-/-;hTDP1 cells + 20 nM CPT, ATP luminescence, 48 h. Potency, µM (titrated, usually from 46.2 µM), inactives show at the highest dose activity change, negative = growth inhibition, hits mostly inhibitors. 420,000 tested, 12% active. AID 686979; note: potency is the fitted concentration of half-maximal effect; nearly all actives have a fitted effect of over 55% in size
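Chicken DT40 Tdp1-/- cells stably complemented with human TDP1 were seeded at 400 cells/well in medium containing 20 nM camptothecin, exposed to pin-transferred compounds, and grown at 37 °C for at least 48 hr. Viability was read as ATP luminescence.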
DT40 TDP1 no CPT: qHTS for Inhibitors of human tyrosyl-DNA phosphodiesterase 1 (TDP1): qHTS in cells in absence of CPT | DT40 Tdp1-/- hTDP1 cells, no CPT, ATP luminescence, 48 h | Potency, µM (highest dose often 46.2 µM), without a hit: top-dose activity change, negative = growth inhibition, hits mostly inhibitors | 420,000 tested, 15% active; note: potency is the fitted concentration of half-maximal effect; nearly all actives have a fitted effect of over 55% in size
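Chicken DT40 Tdp1-/- cells stably complemented with human TDP1 were seeded at 400 cells/well with DMSO in place of 20 nM camptothecin. After compound pinning, cells grew at least 48 hr at 37 °C; viability read by CellTiter-Glo luminescence.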
ELG1 repair inh: ELG1-dependent DNA repair inhibition; HEK293T ELG1-luciferase reporter, luminescence, 16 h; DNA damage induced by 5-fluorouridine; Potency, µM (top dose mostly 46.1 µM), for the others: top-dose activity change, negative = inhibition, most hits filed as inhibitors; 330,000 tested, 2.3% active; note: potency is the fitted concentration of half-maximal effect; nearly all actives have a fitted effect of over 55% in size
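5-Fluorouridine DNA damage + compound/DMSO, 2,000 cells/well, 16 h, 37 °C/5% CO2. ONE-Glo, 30 min RT, luminescence. Readout = decrease in reporter signal.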
IL-1B inflam inh: inhibitors of inflammasome signaling (IL-1 beta secretion). THP-1 LPS/ATP IL-1B secretion, AlphaLISA, 16 h; hits give low values. activity change, % at 57.5 µM. 360,000 tested, 4.7% active. AID 743279; in the data active = activity change below about -50%; inconclusive = mostly about -30% to -49%
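Secreted IL-1B measured by AlphaLISA bead assay after 16 h compound exposure of THP-1 cells; compounds (final up to 57.5 uM) added 1 h before LPS (250 ng/mL) and ATP (1.25 mM) stimulation; lower signal means less secretion.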
TDP1 block: inhibitors of human tyrosyl-DNA phosphodiesterase TDP1. Q9NUW8. recombinant TDP1, AlphaScreen DNA substrate cleavage. Potency, µM (doses to about 130 µM), for inactives: top-dose activity change, negative = inhibition, hits mostly inhibitors. 350,000 tested, 0.28% active; note: potency is the fitted concentration of half-maximal effect; nearly all actives have a fitted effect of over 40% in size
Target sequence (Q9NUW8 whole entry, looked up): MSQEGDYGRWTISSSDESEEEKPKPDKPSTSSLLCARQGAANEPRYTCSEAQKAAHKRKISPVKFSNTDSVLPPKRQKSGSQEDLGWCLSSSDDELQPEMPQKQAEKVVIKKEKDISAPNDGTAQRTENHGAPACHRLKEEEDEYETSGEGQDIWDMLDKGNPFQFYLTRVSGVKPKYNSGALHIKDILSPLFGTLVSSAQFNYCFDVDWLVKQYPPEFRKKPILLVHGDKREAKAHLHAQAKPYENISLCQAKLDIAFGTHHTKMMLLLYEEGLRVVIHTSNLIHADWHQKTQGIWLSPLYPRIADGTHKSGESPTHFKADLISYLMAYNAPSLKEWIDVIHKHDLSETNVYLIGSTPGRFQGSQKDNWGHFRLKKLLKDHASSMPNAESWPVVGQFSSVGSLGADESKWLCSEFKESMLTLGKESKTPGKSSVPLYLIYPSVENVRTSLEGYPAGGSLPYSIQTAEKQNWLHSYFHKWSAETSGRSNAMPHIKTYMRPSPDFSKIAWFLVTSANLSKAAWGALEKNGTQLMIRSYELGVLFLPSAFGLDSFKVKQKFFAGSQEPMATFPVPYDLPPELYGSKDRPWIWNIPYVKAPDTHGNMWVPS
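Steps: enzyme plus compound, 15 min RT; add biotin/phosphotyrosine-FITC oligonucleotide (15 nM final), react 5 min; add donor/acceptor beads (10 ug/ml final), 10 min; read AlphaScreen. Tdp1 at 1 nM final.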
Giardia kill: Giardia lamblia killing; Giardia lamblia trophozoite viability; activity change, % at 7.66 µM, hits read low; 340,000 tested, 0.15% active; AID 540267; in the data active = activity change below about -80%; inconclusive = between about -30% and that limit;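 note: parasites exposed to compound for two days anaerobically before the ATP read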
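Trophozoites 100 cells/well + cpd; 48 hrs, 37 deg C, anaerobic. ATPLite 1-Step added, 15-30 min RT, luminescence read (ATP-based viability).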
* marks the source's active call; other numbers are inactive results; u = inconclusive; x = no result given; [ ] = another dose, or the depositor's remark. Unless noted, calls come from the whole dose curve; as a rule, active = well fitted curve in the direction sought with a large enough effect; inconclusive = small, poorly fitted or top-dose-only effect, or another doubt; inactive = no such curve, though single readings can be large; an effect the other way counts as inactive or inconclusive. % is set by controls: 0 for no effect and ±100 for the full control effect.

SMILES	TDP1 cell CPT	DT40 TDP1 no CPT	ELG1 repair inh	IL-1B inflam inh	TDP1 block	Giardia kill
CCOc1ccc2ccccc2c1CNCCc1ccc(S(N)(=O)=O)cc1	-27%	u	-3%	-28	x	34
Nc1cnn(Cc2ccccc2F)c1	u	21µM*	-10%	16	6%	41
COc1cc(C)ccc1Oc1ccc([N+](=O)[O-])cc1	u	-23%	x	-14	x	12
CCC1NC(=O)c2cc3ccccc3cc2-n2c1nc1cc(C)cc(C)c1c2=O (stereo not given)	18µM*	4.1µM*	x	15	x	x
O=C(OCc1cnc(Cl)s1)c1ccccc1Cl	-9%	-7%	14%	-5	0%	0
OCCO[C@@H]1[C@@H](O)[C@H](O)[C@@H](CO)O[C@@H]1O	7%	-16%	x	x	x	x
COc1ccc(Cl)cc1C(=O)Nc1ccccc1N1CCCCC1	18µM*	29µM*	-26%	33	x	-6
Cc1cc(/N=C/C=C2/N(C)c3ccccc3C2(C)C)n(CCC#N)n1	8.2µM*	6.5µM*	x	u	x	-4
COC(=O)C1=C(C)N(C)C(=O)NC1c1ccccc1 (stereo not given)	10%	5%	-7%	16	1%	12
O=C(NNC(=O)c1ccc(Cl)cc1Cl)c1cnccn1	u	26µM*	0%	29	x	-8
Cc1ccc(-n2nnnc2Sc2nc([N+](=O)[O-])nn2C)cc1C	u	u	u	-77*	0%	6
CCOc1ccc(C(C(=O)NCC2CCCO2)N(Cc2ccccc2)C(=O)c2snc(C(N)=O)c2N)cc1 (stereo not given)	u	u	u	6	x	-4
COc1ccccc1OCC(=O)Nc1cc(C)ccc1NC(=O)c1ccco1	-4%	-5%	u	-14	5%	13
Cc1nc(N/C(N)=N/S(=O)(=O)c2ccccc2)nc2ccccc12	-20%	-28%	-19%	24	0%	-22
CCCCC[C@H](O)/C=C/[C@H]1CCC(=O)[C@@H]1CCCCCCC(=O)N1CCCCC1CO (stereo not given in full)	23µM*	15µM*	u	-23	x	-2
CC(CNC(=O)c1cc2cc(S(=O)(=O)N3CCCCC3)ccc2n1C)c1ccccc1 (stereo not given)	3.3µM*	12µM*	x	x	3%	x
O=C1CCc2cc(NS(=O)(=O)c3ccc(F)cc3)cc3c2N1CCC3	u	u	17%	20	0%	1
Cc1nc(NC2CCCCC2)c2nc(-c3ccccc3)n(CCCN3CCCCC3C)c2n1 (stereo not given)	x	x	x	x	3%	x
COC(=O)Cn1c(C2CC(=O)N(c3c(C)cccc3C)C2)nc2ccccc21 (stereo not given)	0%	-19%	x	x	3%	x
Cc1cc2oc3c(c(=O)c2cc1C)C1(C(=O)N(C)c2ccccc21)N(CCO)C3=O (stereo not given)	-22%	2%	x	x	4%	x
COc1ccc(-n2nc([N+](=O)[O-])c(=NCCC3=CCCCC3)n2O)cc1	21µM*	u	u	-55*	9%	-91*
COC1c2ccccc2C(=O)N1CCc1ccc(Cl)cc1 (stereo not given)	-23%	-6%	u	-7	-8%	11
O=C(COc1ccc(F)cc1)Nc1nnc(SCc2cc(=O)n3ccccc3n2)s1	-9%	u	x	x	-14%	x
O=C(CN1CC(=O)Oc2ccccc21)OCC(=O)c1ccc(Br)cc1	21µM*	u	x	68	x	4
COc1cccc(NC(=O)CCC2CCN(C(=O)Cc3cccc(F)c3)CC2)c1	u	15µM*	-3%	2	2%	-7
COc1ccc(-c2noc(CC(=O)Nc3cc(OC)ccc3OC)n2)cc1	23µM*	16µM*	x	x	-5%	x
CSCCC(NC(=O)c1ccc(Cl)cc1Cl)C(=O)N1CCCCCCC1 (stereo not given)	u	23µM*	-4%	-7	-9%	8
